Structures can show the parent of a compound that is named as a salt.
tested on: hsa-mir-191 loop; experiment: normalised indicator fluorescence (fraction of RNA + indicator signal without compound); higher = less displacement of indicator (weaker competition); conditions: compound concentration: 5 uM; 30 min; indicator: TO-PRO-1 0.1 uM; RNA concentration: 0.1 uM
Outline: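 In 96-well plates, RNA was combined with a TO-PRO-1 or TO-PRO-3 indicator in 20 mM phosphate pH 7.0 containing 20 mM NaCl and 80 mM KCl. Each compound was added as 0.25 μL of a 1 mM DMSO stock, giving about 5 uM final, and fluorescence was read on an Infinite 200 PRO after 30 min (excitation 485 or 620 nm). Values are the blank-corrected indicator fluorescence (buffer plus indicator subtracted) divided by the signal of RNA plus indicator without compound, averaged over two independent experiments.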

Row | Structure (SMILES) | normalised indicator fluorescence
1 | CC(=O)Oc1c(C)c(C)c2c(c1C)CCC(C)(CCC[C@H](C)CCC[C@H](C)CCCC(C)C)O2 (stereo not given in full) [Vitamin E Acetate] | 1.01
2 | COc1nccnc1NS(=O)(=O)c1ccc(NC(=O)/C=C/c2ccc([N+](=O)[O-])s2)cc1 [Necrosulfonamide] | 1.12
3 | CN(NC(=O)CC(=O)NN(C)C(=S)c1ccccc1)C(=S)c1ccccc1 [Elesclomol] | 1.05
4 | O=c1ccc2ccc(O)cc2o1 [7-Hydroxycoumarin] | 1.06
5 | O=C(O)/C=C/c1ccc(Cn2ccnc2)cc1 [Ozagrel hydrochloride] | 0.95
6 | Fc1ccc(-c2nc3n(c2-c2ccncc2)CCS3)cc1 | 1.08
7 | O=[N+]([O-])c1ccc(-c2nc(-c3ccc(F)cc3)c(-c3ccncc3)[nH]2)cc1 | 1.06
8 | OC[C@H]1O[C@@H](Oc2ccc(O)cc2)[C@H](O)[C@@H](O)[C@@H]1O [Arbutin] | 0.981
9 | COc1ccc(O)cc1 [4-Methoxyphenol] | 0.962
10 | CCNC(=O)c1noc(-c2cc(C(C)C)c(O)cc2O)c1-c1ccc(CN2CCOCC2)cc1 [Luminespib] | 1.08
11 | O=c1cc(-c2ccc(O)cc2)oc2cc(O)cc(O)c12 [Apigenin] | 1.03
12 | O=C1O[C@H]([C@@H](O)CO)C(O)=C1O [L(+)-Ascorbic acid] | 1.01
13 | O=c1ncn2nc(Sc3ccc(F)cc3F)ccc2c1-c1c(Cl)cccc1Cl [Neflamapimod] | 1.04
14 | Cc1cccc(CC(=O)N2CCc3c2ccc(-c2cn(C)c4ncnc(N)c24)c3F)n1 | 1.03
15 | CC(=O)O[C@H]1C[C@@]2(C)[C@@H](C[C@@H](O)[C@H]3[C@@]4(C)CC[C@@H](O)[C@@H](C)[C@@H]4CC[C@@]32C)/C1=C(\CCC=C(C)C)C(=O)O [Sodium fusidate] | 1.06
16 | CC(=O)CCCCn1c(=O)c2c(ncn2C)n(C)c1=O [Pentoxifylline] | 1.05
17 | Cc1c(C)c2c(c(C)c1O)CC[C@@](C)(CCC[C@H](C)CCC[C@H](C)CCCC(C)C)O2 [Vitamin E] | 1.08
18 | O=C(NC(Cc1cc(=O)[nH]c2ccccc12)C(=O)O)c1ccc(Cl)cc1 (stereo not given) [Rebamipide] | 1.07

Row | Structure (SMILES) | normalised indicator fluorescence
19 | NC(=O)c1ccc(N(C(N)=O)c2c(F)cccc2F)nc1-c1ccc(F)cc1F | 0.984
20 | CC(C)OC(=O)CCC/C=C\C[C@@H]1[C@@H](CC[C@@H](O)CCc2ccccc2)[C@H](O)C[C@@H]1O [Latanoprost] | 1.01
21 | CCCC(C(=O)OCCN(CC)CC)(c1ccccc1)c1ccccc1 [Proadifen hydrochloride] | 1.01
22 | COC1=C2C[C@@H](C)C[C@H](OC)[C@H](O)[C@@H](C)/C=C(\C)[C@H](OC(N)=O)[C@@H](OC)/C=C\C=C(/C)C(=O)NC(=CC1=O)C2=O [Geldanamycin] | 1.09
23 | COc1ccc(C(=C2C(=O)Nc3ccccc32)c2ccc(OC)cc2)cc1 | 1
24 | O=C1C[C@@H](c2ccc(O)cc2)Oc2cc(O)cc(O)c21 [Naringenin] | 0.927
25 | [I-].[K+] [Potassium iodide] | 1.06
26 | CO[C@H]1/C=C/O[C@@]2(C)Oc3c(C)c(O)c4c(c3C2=O)C2=NC3(CCN(CC(C)C)CC3)NC2=C(NC(=O)/C(C)=C\C=C\[C@H](C)[C@H](O)[C@@H](C)[C@@H](O)[C@@H](C)[C@H](OC(C)=O)[C@@H]1C)C4=O [Rifabutin] | 1.04
27 | O=C(O)/C=C/c1ccc(Cn2ccnc2)cc1 [Ozagrel] | 0.962
28 | CC1(C)OC(=O)C=C[C@]2(C)[C@H]3CC[C@@]4(C)[C@H](c5ccoc5)OC(=O)[C@H]5O[C@]54[C@]3(C)C(=O)C[C@@H]12 [Obacunone] | 1.07
29 | NNC(=O)c1ccncc1 [Isoniazid] | 1.01
30 | CC1=NN(c2ccccc2)C(=O)C1 [Edaravone] | 1.06
31 | CC(C)(O)[C@@H]1CC[C@](C)([C@H]2[C@@H](O)C[C@@]3(C)[C@@H]4C[C@H](O)[C@H]5C(C)(C)[C@@H](O[C@@H]6OC[C@@H](O)[C@H](O)[C@H]6O[C@@H]6O[C@H](CO)[C@@H](O)[C@H](O)[C@H]6O)CC[C@@]56C[C@@]46CC[C@]23C)O1 [Astragaloside III] | 1.09
32 | O=C(Nc1ccc2[nH]nc(-c3ccncc3)c2c1)[C@@H]1CCN(CC(=O)N2CCN(c3ccc(-c4ncccn4)cc3)CC2)C1 | 1.05
33 | O=C(COc1ccc(Cl)cc1)NC1CCC(NC(=O)COc2ccc(Cl)cc2)CC1 (stereo not given) | 1.03
34 | Oc1cc(O)c2c(c1)O[C@H](c1ccc(O)c(O)c1)[C@@H](O)C2 [Cianidanol] | 1.01
35 | C[C@@H]1O[C@@H](O[C@@H]2[C@@H](O)[C@H](OCCc3ccc(O)c(O)c3)O[C@H](CO)[C@H]2OC(=O)/C=C/c2ccc(O)c(O)c2)[C@H](O)[C@H](O)[C@H]1O [Verbascoside] | 1.1

From the supplement of paper PMC11865577
